This passage reports PBM binding z-score results from the supplement of paper PMC6555819.

Common to all, as to assay: PBM binding z-score (relative to random genomic background probes); higher = stronger binding; sequences stand for … in GC…GCGATTGACAGCGTAGAATGAAGG
Experiment [1] deals with FXR:RXRa (NR concentration 270 nM, RXRa partner concentration 90 nM). The method in brief: (§1)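 Custom Agilent 4×180K protein-binding microarrays carried double-stranded probes. Their 34-nt variable regions held direct-repeat seeds, single-nucleotide variants, half-site ablations and random human genomic background sequences. Arrays were incubated 1 h with ligand-free nuclear receptor dimers in PBS pH 7.4, 2% milk, 0.02% Triton X-100, 1 mM DTT, 0.2 mg/mL BSA and 0.4 mg/ml salmon testes DNA. Antibodies against each partner (one per run) detected binding, and scanned fluorescence was regression-normalized. Binding z-scores use random background probes as reference.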

The subject of experiment [2] is LXRa:RXRa (NR concentration 270 nM, RXRa partner concentration 90 nM). In a few lines:
as §1

Experiment [3] deals with LXRa homodimer (NR concentration 270 nM). In a few lines: as §1
Experiment [4] has as its system LXRb:RXRa (NR concentration 270 nM, RXRa partner concentration 90 nM). The method in brief:
as §1

Experiment [5] concerns LXRb homodimer (NR concentration 270 nM). The method in brief: as §1
For experiment [6], the system named is PPARa:RXRa (NR concentration 270 nM, RXRa partner concentration 90 nM). The method in brief:
as §1

Experiment [7] has as its system PPARg:RXRa (NR concentration 180 nM, RXRa partner concentration 90 nM). In a few lines: as §1
Experiment [8] relates to PPARg:RXRa 270nM:90nM, anti-RXR (NR concentration 270 nM, RXRa partner concentration 90 nM). The method in brief: as §1
Experiment [9] concerns PPARg:RXRa 30nM:10nM, anti-RXR (NR concentration 30 nM, RXRa partner concentration 10 nM). The method in brief: as §1
Experiment [10] has as its system PPARg:RXRa 90nM:30nM, anti-RXR (NR concentration 90 nM, RXRa partner concentration 30 nM). The method in brief: as §1
Experiment [11] has as its system PPARg:RXRa DBDmut IVT, anti-RXR (DBD mutation: RXRa K156A/R161A, NR concentration 270 nM, RXRa partner concentration 90 nM). The method in brief:
as §1

Experiment [12] concerns PPARg:RXRa IVT, anti-PPARg (NR concentration 270 nM, RXRa partner concentration 90 nM). In a few lines:
as §1

Experiment [13] relates to PPARg DBDmut:RXRa IVT, anti-PPARg (DBD mutation: PPARg1 K132A/R137A, NR concentration 270 nM, RXRa partner concentration 90 nM). The method in brief: as §1
The test system of experiment [14] is PPARg DBDmut IVT, anti-PPARg (DBD mutation: PPARg1 K132A/R137A, NR concentration 270 nM). The method in brief: as §1
For experiment [15], the system named is PPARg homodimer (NR concentration 180 nM). The method in brief:
as §1

Experiment [16] has as its system PXR:RXRa (NR concentration 270 nM, RXRa partner concentration 90 nM). In a few lines:
as §1

Experiment [17] relates to PXR homodimer (NR concentration 270 nM). The method in brief: as §1
The subject of experiment [18] is RARa:RXR (NR concentration 270 nM, RXRa partner concentration 90 nM). The method in brief:
as §1

Experiment [19] has as its system RARa homodimer (NR concentration 270 nM). The method in brief:
as §1

Experiment [20] has as its system RARb:RXRa (NR concentration 270 nM, RXRa partner concentration 90 nM). The method in brief:
as §1

For ATACCTAGGTGATCGTGAGGTCGTTGATACTAAC, the PBM binding z-score in [1] is 1.53; in [2], 1.12; in [3], 0.563; in experiment [4] it was 1.35; in [5] it was 0.0825; in experiment [6], 1.55. The PBM binding z-score amounted to 0.632 in [7]; 0.766 in experiment [8]; 0.387 in experiment [9]; 0.954 in [10]; 1.24 in experiment [11]; 1.46 in experiment [12]. In addition, the PBM binding z-score was 0.324 in [13]; 0.924 in experiment [14]; 0.783 in [15]; 2.64 in experiment [16]; 2 in experiment [17]; 2.04 in experiment [18]. In addition, the PBM binding z-score was found to be 0.311 in [19] and 1.09 in experiment [20].

For the sequence ACTAGTTGGTCAGTTGAGGTCACACACAATTCGG, the PBM binding z-score in [1] was 3.26; in experiment [2], 3.93; in [3], 3.56; in experiment [4], 3.58; in experiment [5], 0.939; in experiment [6], 4.12. Besides, the PBM binding z-score in [7] turned out to be 2.13; in [8] it was 2.59; in [9] it was 0.914; in [10], 1.69; in experiment [11], 1.58; in experiment [12], 2.98. Moreover, the PBM binding z-score in experiment [13] is 1.37; in experiment [14] it was 0.982; in experiment [15], 3.72; in experiment [16] it was 5.67; in experiment [17], 2.39; in experiment [18], 4.98. Also, the PBM binding z-score in [19] worked out at 1.56; in experiment [20], 3.54.

With AGCTCTAGGTAAGACTCAGTTCAGTGAAGAACGC, the PBM binding z-score in [1] is -0.104; in [2], 0.132; in experiment [3], 0.197; in experiment [4], -0.188; in experiment [5], -0.399; in [6], -0.0359. Also, the PBM binding z-score in experiment [7] was -0.139; in experiment [8] it was 0.0762; in experiment [9] it was 0.0391; in experiment [10], -0.261; in experiment [11] it was 2.37; in experiment [12], 0.56. The PBM binding z-score in [13] is -0.869; in experiment [14], 0.622; in [15], -0.0493; in [16] it was 0.744; in experiment [17], 0.904; in [18] it was -0.0214. The figures for the PBM binding z-score in [19] and in [20] were -0.00994 and -0.0595, respectively.

On to TCTAGTAGATCAAGCAGGTTAAGAAAGCCTGAGT, for which the PBM binding z-score was -0.193 in experiment [1]; -0.025 in experiment [2]; -0.279 in experiment [3]; 0.194 in experiment [4]; -0.909 in experiment [5]; 0.517 in experiment [6]. Besides, the PBM binding z-score in [7] was -0.406; in [8], 1.3; in experiment [9] it was 2.82; in experiment [10], 1.92; in [11], 1.47; in [12], 0.398. The PBM binding z-score was -0.251 in [13]; -0.0304 in experiment [14]; 0.0496 in experiment [15]; 0.277 in [16]; -0.142 in experiment [17]; 0.334 in experiment [18]. For the same sequence, the PBM binding z-score is -0.0896 in experiment [19] and -0.149 in experiment [20].

With CGTCAAAGTTCAACTAAAGTAACGTAAAGCACGC, the PBM binding z-score in experiment [1] is 6.66; in experiment [2], 6.26; in [3] it was 3.94; in experiment [4] it was 4.14; in [5] it was 2.66; in experiment [6], 4.93. Moreover, the PBM binding z-score in [7] is 5; in experiment [8], 5.38; in experiment [9], 2.2; in experiment [10] it was 4.09; in experiment [11], 0.164; in experiment [12], 2. In addition, the PBM binding z-score in experiment [13] was determined as 1.4; in experiment [14], 1.46; in experiment [15], 3.19; in [16], 4.82; in experiment [17] it was 3.3; in experiment [18] it was 4.03. Also, the PBM binding z-score in experiment [19] came out at 2.17; in [20] it was 5.28.

As for GCAAGTTGGTCAGTAAAAGGTCACACACCGGTCG, the PBM binding z-score in experiment [1] is 3.28; in experiment [2], 4.29; in [3], 4.58; in [4], 4.17; in [5], 0.833; in [6], 4.62. In addition, the PBM binding z-score in experiment [7] is 3.08; in [8] it was 4.43; in experiment [9], 2.58; in experiment [10] it was 3.92; in experiment [11], 1.27; in experiment [12] it was 2.7. The PBM binding z-score turned out to be 0.611 in experiment [13]; 0.159 in experiment [14]; 4.55 in experiment [15]; 5.2 in experiment [16]; 1.01 in experiment [17]; 5.84 in [18]. The PBM binding z-score was 1.75 in experiment [19] and 4.17 in experiment [20].

Take GCTTGTAGATCAAGGTTTAGAAAGACTAAGCTAA: the PBM binding z-score was -0.378 in experiment [1]; -0.689 in [2]; -0.302 in experiment [3]; -0.532 in [4]; -0.671 in [5]; 0.113 in experiment [6]. The PBM binding z-score is 1.13 in experiment [7]; 2.05 in experiment [8]; 0.713 in experiment [9]; 2.05 in [10]; 1.06 in experiment [11]; 0.361 in [12]. The PBM binding z-score in [13] was -0.41; in experiment [14] it was 0.0012; in experiment [15], -0.0341; in experiment [16] it was -0.479; in [17], -0.437; in experiment [18] it was -0.166. Moreover, the PBM binding z-score in experiment [19] was 0.111; in experiment [20], -0.486.
